Values joined by “and” are separate entries in the source; they are usually repeats but may differ in a detail not shown here. Equal values may be shown once. Inconclusive results are not listed. Where a call stands in place of a potency, no number is given. The source holds several records for some structures; these can differ, active in one and inactive in another. Active and inactive are the calls of the source. Calls follow the shape of the dose curve; as a rule, active = well fitted curve in the direction sought with a large enough effect in the repeat runs; inconclusive = weak or mixed curves; inactive = no such curve, though single readings can be large; an effect the other way counts as inactive or inconclusive.
Tests used:
[1] = Human pregnane X receptor (PXR) small molecule agonists, qHTS cell viability counter screen (AID 1346977); also: nearly all actives have a fitted effect of over 50% in size
Procedure, shortened: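 Same-well viability read: CellTiter-Fluor added after 23 hr compound exposure, fluorescence measured 1 hr later. Cells were PXR-Luc HepG2 seeded at 2,000/well in 5% charcoal-stripped FBS medium, rested 5 hr before dosing at 37 C.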

[2] = Caspase-3/7 induction in HepG2 cells by small molecules, qHTS assay (AID 1346978); also: nearly all actives have a fitted effect of over 15% in size; also: potency is read from the fitted curve at half-maximal effect
Procedure, shortened: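 Wild-type HepG2 cells (2,000/well) were settled 5 h at 37 C, 5% CO2, then exposed to compounds in DMSO for 17 h. Caspase-3/7 activity was read by luminescence 30 min after adding Caspase-Glo 3/7 reagent at room temperature.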

[3] = Caspase-3/7 induction in CHO-K1 cells by small molecules, qHTS cell viability counter screen (AID 1346979); also: nearly all actives have a fitted effect of over 35% in size; also: potency is read from the fitted curve at half-maximal effect
Procedure, shortened: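 Cytotoxicity counter screen: CellTiter-Fluor added to compound-treated wild-type CHO-K1 cells at 16 h (37C, 5% CO2), fluorescence measured 1 h later; same wells as caspase-3/7 measurement.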

[4] = Caspase-3/7 induction in CHO-K1 cells by small molecules, qHTS assay (AID 1346980); also: nearly all actives have a fitted effect of over 15% in size
Procedure, shortened: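 Wild-type cells were seeded at 1,500 per well and settled 5 hr at 37 C, 5% CO2, then exposed to DMSO-dissolved compounds for 17 hr. Caspase-Glo 3/7 reagent was added, and luminescence was read after 30min at room temperature.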

[5] = Caspase-3/7 induction in HepG2 cells by small molecules, qHTS cell viability counter screen (AID 1346981); also: nearly all actives have a fitted effect of over 30% in size; also: potency is read from the fitted curve at half-maximal effect
Procedure, shortened: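 Steps: seed 2,000 HepG2 cells per well; incubate 5 hr at 37 C; pin-add compounds in DMSO; incubate 16 hr; add CellTiter-Fluor; after 1 hr at 37 C and 5% CO2, read fluorescence.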

[6] = target: Cytochrome P450 2D6 (Homo sapiens) (UniProt P10635); experiment: Cytochrome P450 Family 2 Subfamily D Member 6 (CYP2D6) small molecule antagonists: luciferase reporter qHTS assay (AID 1671196); also: nearly all actives have a fitted effect of over 50% in size; also: potency is read from the fitted curve at half-maximal effect
Chain of Cytochrome P450 2D6 (Homo sapiens) (P10635 whole entry, looked up): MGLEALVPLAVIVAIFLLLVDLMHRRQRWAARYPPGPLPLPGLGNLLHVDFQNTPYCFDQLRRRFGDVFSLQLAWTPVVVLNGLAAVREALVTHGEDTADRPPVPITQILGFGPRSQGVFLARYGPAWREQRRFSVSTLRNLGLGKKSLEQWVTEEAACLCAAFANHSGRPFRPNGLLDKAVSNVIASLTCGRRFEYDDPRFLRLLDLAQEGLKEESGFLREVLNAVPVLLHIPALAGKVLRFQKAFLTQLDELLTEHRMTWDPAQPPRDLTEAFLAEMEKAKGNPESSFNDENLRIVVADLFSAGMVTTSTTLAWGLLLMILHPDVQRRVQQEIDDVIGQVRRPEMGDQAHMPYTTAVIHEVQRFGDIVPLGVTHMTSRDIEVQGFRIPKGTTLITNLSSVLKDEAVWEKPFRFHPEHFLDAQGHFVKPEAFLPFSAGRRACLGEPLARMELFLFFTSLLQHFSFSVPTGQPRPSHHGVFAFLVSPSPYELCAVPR
Procedure, shortened: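 P450-Glo format: CYP2D6 converts a proluciferin substrate to luciferin in an NADPH-driven reaction lasting 1 h at room temperature. Light output, proportional to CYP2D6 activity, reflects interference by test chemicals.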

[7] = target: Cytochrome P450 2C19 (Homo sapiens) (UniProt P33261); experiment: Cytochrome P450 Family 2 Subfamily C Member 19 (CYP2C19) small molecule antagonists: luciferase reporter qHTS assay (AID 1671197); also: nearly all actives have a fitted effect of over 65% in size; also: potency is read from the fitted curve at half-maximal effect
Chain of Cytochrome P450 2C19 (Homo sapiens) (P33261 whole entry, looked up): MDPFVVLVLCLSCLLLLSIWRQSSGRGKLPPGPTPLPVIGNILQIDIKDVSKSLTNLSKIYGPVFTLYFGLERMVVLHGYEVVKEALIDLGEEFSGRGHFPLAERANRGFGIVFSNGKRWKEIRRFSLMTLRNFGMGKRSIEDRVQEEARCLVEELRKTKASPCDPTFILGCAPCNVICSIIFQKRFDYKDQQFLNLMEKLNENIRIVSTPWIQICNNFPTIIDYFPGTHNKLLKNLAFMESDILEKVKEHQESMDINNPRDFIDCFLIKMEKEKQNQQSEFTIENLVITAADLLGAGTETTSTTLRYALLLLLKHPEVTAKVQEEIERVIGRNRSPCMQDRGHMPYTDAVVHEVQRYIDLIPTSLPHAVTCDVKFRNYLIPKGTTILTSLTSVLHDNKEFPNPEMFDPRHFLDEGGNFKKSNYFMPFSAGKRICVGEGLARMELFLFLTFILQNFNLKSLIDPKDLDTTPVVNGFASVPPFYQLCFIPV
Procedure, shortened: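 Inhibition of CYP2C19 was scored from loss of luminescence in a P450-Glo proluciferin substrate assay, NADPH-started and run 1 h at 37C, with ketoconazole as positive control.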

[8] = target: Voltage-gated inwardly rectifying potassium channel KCNH2 (Homo sapiens) (UniProt Q12809); experiment: Human Ether-a-go-go-Related Gene (hERG) channel small molecule antagonists: fluorescence cell-based qHTS assay (AID 1671200); also: nearly all actives have a fitted effect of over 50% in size; also: potency is read from the fitted curve at half-maximal effect
Chain of Voltage-gated inwardly rectifying potassium channel KCNH2 (Homo sapiens) (Q12809 whole entry, looked up): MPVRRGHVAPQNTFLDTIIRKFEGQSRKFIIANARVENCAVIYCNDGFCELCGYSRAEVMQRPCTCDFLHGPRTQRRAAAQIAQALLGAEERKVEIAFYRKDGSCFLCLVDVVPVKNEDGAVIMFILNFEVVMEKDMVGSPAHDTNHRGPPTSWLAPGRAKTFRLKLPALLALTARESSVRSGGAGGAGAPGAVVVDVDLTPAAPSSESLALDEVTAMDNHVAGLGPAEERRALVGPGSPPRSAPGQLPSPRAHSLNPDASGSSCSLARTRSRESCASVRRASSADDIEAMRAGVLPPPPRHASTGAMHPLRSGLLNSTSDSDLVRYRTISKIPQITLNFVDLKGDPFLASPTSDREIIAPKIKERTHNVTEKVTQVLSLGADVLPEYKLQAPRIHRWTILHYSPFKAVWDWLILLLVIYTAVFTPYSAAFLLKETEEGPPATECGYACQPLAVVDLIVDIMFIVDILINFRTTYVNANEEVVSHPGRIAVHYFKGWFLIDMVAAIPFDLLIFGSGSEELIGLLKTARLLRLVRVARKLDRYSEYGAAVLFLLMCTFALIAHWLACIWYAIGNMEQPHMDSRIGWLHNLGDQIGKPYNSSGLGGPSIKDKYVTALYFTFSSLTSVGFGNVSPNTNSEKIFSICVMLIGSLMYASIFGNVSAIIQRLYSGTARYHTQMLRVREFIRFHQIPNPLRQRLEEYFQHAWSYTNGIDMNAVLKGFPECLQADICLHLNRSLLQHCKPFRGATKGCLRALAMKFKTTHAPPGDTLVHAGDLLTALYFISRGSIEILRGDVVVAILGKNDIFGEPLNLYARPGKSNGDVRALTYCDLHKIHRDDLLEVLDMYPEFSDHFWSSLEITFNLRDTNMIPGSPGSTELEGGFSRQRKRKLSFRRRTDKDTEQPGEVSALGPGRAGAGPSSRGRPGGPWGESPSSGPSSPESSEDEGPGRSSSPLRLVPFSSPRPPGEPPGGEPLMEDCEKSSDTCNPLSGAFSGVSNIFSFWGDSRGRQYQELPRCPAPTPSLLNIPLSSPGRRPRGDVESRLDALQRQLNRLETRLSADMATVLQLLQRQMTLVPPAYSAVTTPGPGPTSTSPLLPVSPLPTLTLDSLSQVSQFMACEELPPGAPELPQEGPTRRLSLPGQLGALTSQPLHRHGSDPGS
Procedure, shortened: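 Thallium flux as potassium surrogate: FluxOR II dye loaded 1 h at room temperature into hERG-expressing U2OS cells, then stimulus buffer added after 10 min. Kinetic 480 nm excitation/540 nm emission read, 2 min.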

[9] = target: Cytochrome P450 3A4 (Homo sapiens) (UniProt P08684); experiment: Cytochrome P450 Family 3 Subfamily A Member 4 (CYP3A4) small molecule antagonists: luciferase reporter qHTS assay (AID 1671201); also: nearly all actives have a fitted effect of over 50% in size; also: potency is read from the fitted curve at half-maximal effect
Chain of Cytochrome P450 3A4 (Homo sapiens) (P08684 whole entry, looked up): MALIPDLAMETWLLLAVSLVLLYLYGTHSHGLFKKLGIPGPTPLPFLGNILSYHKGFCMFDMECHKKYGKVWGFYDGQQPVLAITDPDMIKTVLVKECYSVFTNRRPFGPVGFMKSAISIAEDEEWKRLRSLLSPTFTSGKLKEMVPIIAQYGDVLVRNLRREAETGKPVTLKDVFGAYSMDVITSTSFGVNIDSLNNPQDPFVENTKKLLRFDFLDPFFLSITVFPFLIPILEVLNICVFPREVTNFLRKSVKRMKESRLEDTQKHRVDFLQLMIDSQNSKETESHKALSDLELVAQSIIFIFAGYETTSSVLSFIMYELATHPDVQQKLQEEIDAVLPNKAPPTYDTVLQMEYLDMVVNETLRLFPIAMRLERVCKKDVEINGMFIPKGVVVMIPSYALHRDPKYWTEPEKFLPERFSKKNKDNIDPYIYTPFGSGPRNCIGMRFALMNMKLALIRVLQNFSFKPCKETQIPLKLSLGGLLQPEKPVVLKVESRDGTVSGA
Procedure, shortened: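 Recombinant human CYP3A4 converts a proluciferin substrate to luciferin over 1 h at room temperature after NADPH regeneration solution is added (compound preincubated 10 min); detection reagent stops reaction, luminescence read 20 min later as relative units.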

[10] = target: Cytochrome P450 2C9 (Homo sapiens) (UniProt P11712); experiment: Cytochrome P450 Family 2 Subfamily C Member 9 (CYP2C9) small molecule antagonists: luciferase reporter qHTS assay (AID 1671198); also: nearly all actives have a fitted effect of over 50% in size; also: potency is read from the fitted curve at half-maximal effect
Chain of Cytochrome P450 2C9 (Homo sapiens) (P11712 whole entry, looked up): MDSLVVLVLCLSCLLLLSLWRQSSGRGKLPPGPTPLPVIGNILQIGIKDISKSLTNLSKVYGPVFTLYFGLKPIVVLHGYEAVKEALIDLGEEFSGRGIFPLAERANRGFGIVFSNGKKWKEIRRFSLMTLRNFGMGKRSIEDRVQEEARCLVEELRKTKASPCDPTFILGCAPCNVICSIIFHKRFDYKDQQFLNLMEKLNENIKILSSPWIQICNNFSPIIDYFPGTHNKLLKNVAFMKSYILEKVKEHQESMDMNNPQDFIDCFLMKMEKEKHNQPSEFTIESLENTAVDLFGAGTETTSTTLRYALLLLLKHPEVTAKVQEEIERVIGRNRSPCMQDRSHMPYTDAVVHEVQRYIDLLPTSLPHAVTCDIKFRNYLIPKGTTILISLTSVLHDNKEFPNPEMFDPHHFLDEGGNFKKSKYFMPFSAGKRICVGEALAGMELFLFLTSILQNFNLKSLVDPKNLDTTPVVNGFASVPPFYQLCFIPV
Procedure, shortened: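 CYP2C9 activity was measured with a P450-Glo proluciferin substrate. Enzyme–substrate mix was held with compound for 10 min at room temperature, then NADPH regeneration solution was added for 1 h at 37C. Luciferin product was read as luminescence.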

[11] = target: Nuclear receptor subfamily 1 group I member 2 (Homo sapiens) (UniProt O75469); experiment: Human pregnane X receptor (PXR) small molecule agonists, qHTS assay (AID 1346982); also: nearly all actives have a fitted effect of over 35% in size; also: potency is read from the fitted curve at half-maximal effect
Chain of Nuclear receptor subfamily 1 group I member 2 (Homo sapiens) (O75469 whole entry, looked up): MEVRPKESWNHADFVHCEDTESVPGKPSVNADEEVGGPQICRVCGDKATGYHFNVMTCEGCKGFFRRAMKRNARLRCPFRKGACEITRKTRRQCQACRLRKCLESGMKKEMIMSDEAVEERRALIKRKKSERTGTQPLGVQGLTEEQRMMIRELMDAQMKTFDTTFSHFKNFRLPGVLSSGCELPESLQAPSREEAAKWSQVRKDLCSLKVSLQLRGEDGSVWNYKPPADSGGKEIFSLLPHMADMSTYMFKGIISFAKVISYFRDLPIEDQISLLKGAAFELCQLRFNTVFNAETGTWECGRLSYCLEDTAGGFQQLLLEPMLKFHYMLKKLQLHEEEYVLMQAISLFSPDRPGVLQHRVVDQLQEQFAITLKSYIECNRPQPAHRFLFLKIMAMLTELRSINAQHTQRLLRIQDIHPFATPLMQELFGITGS
Procedure, shortened: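 Agonist mode qHTS: PXR-Luc HepG2 cells plated 5 hr before DMSO-dissolved compounds were pinned in, cultured 24 hr at 37 C, 5% CO2; ONE-Glo luminescence readout.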

[12] = target: Cytochrome P450 1A2 (Homo sapiens) (UniProt P05177); experiment: Cytochrome P450 Family 1 Subfamily A Member 2 (CYP1A2) small molecule antagonists: luciferase reporter qHTS assay (AID 1671199); also: nearly all actives have a fitted effect of over 50% in size; also: potency is read from the fitted curve at half-maximal effect
Chain of Cytochrome P450 1A2 (Homo sapiens) (P05177 whole entry, looked up): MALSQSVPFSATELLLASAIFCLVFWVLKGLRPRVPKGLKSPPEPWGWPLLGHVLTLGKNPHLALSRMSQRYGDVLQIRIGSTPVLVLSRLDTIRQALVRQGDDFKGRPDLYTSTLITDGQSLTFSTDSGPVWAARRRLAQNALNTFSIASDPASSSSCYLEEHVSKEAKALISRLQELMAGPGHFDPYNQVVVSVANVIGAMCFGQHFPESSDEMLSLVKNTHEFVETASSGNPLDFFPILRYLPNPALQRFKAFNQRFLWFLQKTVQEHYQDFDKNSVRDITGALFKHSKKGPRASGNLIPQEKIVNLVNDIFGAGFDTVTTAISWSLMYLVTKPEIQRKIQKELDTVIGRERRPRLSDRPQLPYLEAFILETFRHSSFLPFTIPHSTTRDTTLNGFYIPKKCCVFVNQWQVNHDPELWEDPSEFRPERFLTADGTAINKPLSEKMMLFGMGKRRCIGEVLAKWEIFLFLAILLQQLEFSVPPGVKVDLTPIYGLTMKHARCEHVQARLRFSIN
Procedure, shortened: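 Inhibition of CYP1A2 conversion of proluciferin to luciferin, detected by luminescence. Reaction run 1 h at room temperature with NADPH regeneration after brief compound preincubation.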

[13] = target: Nuclear receptor subfamily 1 group I member 2 (Rattus norvegicus) (UniProt Q9R1A7); experiment: Rat pregnane X receptor (rPXR) activation by small molecules, qHTS assay (AID 1346983); details: rPXR luciferase reporter cells, One-Glo luminescence, 24 h; stronger effect = higher value; also: nearly all actives have a fitted effect of over 20% in size
Chain of Nuclear receptor subfamily 1 group I member 2 (Rattus norvegicus) (Q9R1A7 whole entry, looked up): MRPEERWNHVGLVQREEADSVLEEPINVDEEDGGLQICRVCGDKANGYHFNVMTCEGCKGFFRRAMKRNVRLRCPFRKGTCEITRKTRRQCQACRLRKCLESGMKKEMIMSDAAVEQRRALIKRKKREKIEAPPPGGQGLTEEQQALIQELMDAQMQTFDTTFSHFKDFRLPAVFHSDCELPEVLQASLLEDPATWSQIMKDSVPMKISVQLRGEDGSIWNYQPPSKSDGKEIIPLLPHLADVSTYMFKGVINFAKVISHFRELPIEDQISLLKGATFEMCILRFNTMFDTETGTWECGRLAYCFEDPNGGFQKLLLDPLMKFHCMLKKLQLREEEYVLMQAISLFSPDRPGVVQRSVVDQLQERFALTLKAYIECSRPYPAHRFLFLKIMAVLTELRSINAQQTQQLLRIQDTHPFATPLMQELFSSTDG
Procedure, shortened: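 Cell-based rPXR luciferase reporter assay, 2,000 cells per well, rested 5hr at 37 C before compound addition in DMSO, then 24 hr at 37 C. One-Glo reagent was added and luminescence read after 30 min at room temperature.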

[14] = target: Nuclear receptor subfamily 1 group I member 2 (Homo sapiens) (UniProt O75469); experiment: Human pregnane X receptor (PXR) activation by small molecules, qHTS assay (AID 1346985); also: nearly all actives have a fitted effect of over 40% in size
Procedure, shortened: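 DPX-2 cells (HepG2 co-transfected with a PXR response element and a CYP3A4-promoter luciferase construct) were seeded at 2,000 per well, rested 5 hr at 37C, then exposed to DMSO-dissolved compounds for 24 hr. Activation was read as luciferase luminescence.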

Row | SMILES | Potency [1] | Potency [2] | Potency [3] | Potency [4] | Potency [5] | Potency [6] | Potency [7] | Potency [8] | Potency [9] | Potency [10] | Potency [11] | Potency [12] | max activation [13] | Potency [14]
1 | CC(=O)C1=C(C)[C@@H]2C[C@@]3(C1)[C@H](C)CC[C@H]3C2(C)C | inactive | inactive | inactive | inactive | inactive | inactive | 93.5 µM (active) and 39.9 µM (active) | 24.5 µM (active) | 25.2 µM (active) | – | – | – | – | –
2 | CC[C@@H](N)CO | inactive | inactive | inactive | inactive | inactive | inactive | inactive | inactive | inactive | inactive | – | – | – | –
3 | O=C(Nc1ccccc1SSc1ccccc1NC(=O)c1ccccc1)c1ccccc1 | inactive | inactive | 24.5 µM (active) and 27.3 µM (active) | inactive | – | inactive | 3.19 µM (active) and 2.52 µM (active) | inactive | 2.01 µM (active) and 5.03 µM (active) | 505 nM (active) and 564 nM (active) | 48.8 µM (active) and 30.6 µM (active) | 8.01 µM (active) and 8.94 µM (active) | – | –
4 | O=C(O)c1cc(Cl)cc(Cl)c1 | inactive | inactive | inactive | inactive | inactive | 35.4 µM (active) | inactive | inactive | inactive | – | – | – | – | –
5 | Cc1ccnc2c1NC(=O)c1cccnc1N2C1CC1 | – | inactive | inactive | inactive | inactive | 7.4 µM (active) and inactive | inactive | inactive | inactive | inactive | inactive | 33 µM (active) and inactive | -1.62% (inactive) | inactive
6 | C=CC(=O)OCCCCCCOC(=O)C=C | inactive | inactive | 43.8 µM (active) and 43.3 µM (active) | – | inactive | inactive | 39.9 µM (active) | inactive | 40.4 µM (active) | 64.1 µM (active) and 56.4 µM (active) | – | 28.6 µM (active) and 31.7 µM (active) | – | –
7 | O | – | inactive | inactive | inactive | inactive | – | – | – | – | – | – | – | – | –
8 | O=c1n(CC2CO2)c(=O)n(CC2CO2)c(=O)n1CC1CO1 (stereo unspecified) | – | 68.2 µM (active) | 60.8 µM (active) and 48.6 µM (active) | inactive | 54.2 µM (active) and 48.6 µM (active) | inactive | inactive | inactive | inactive | – | 17.1 µM (active) and 13.7 µM (active) | – | -2.73% (inactive) | inactive
9 | CCCCN(CCO)CCCC | inactive | inactive | inactive | inactive | inactive | 36.4 µM (active) | – | inactive | inactive | – | – | – | – | –
10 | O=C1Nc2ccccc2C1(c1ccc(O)cc1)c1ccc(O)cc1 | inactive | inactive | – | inactive | inactive | – | 17.8 µM (active) and 9.77 µM (active) | inactive | – | 6.33 µM (active) and 3.89 µM (active) | 61.1 µM (active) and inactive | inactive | – | –
11 | C=C(C)C(=O)O | – | inactive | inactive | inactive | inactive | inactive | inactive | inactive | inactive | inactive | inactive | inactive | – | –
12 | O=C1OC2(c3ccc(O)cc3Oc3cc(O)ccc32)c2ccccc21 | – | inactive | – | inactive | – | inactive | 20 µM (active) and 4.9 µM (active) | 15.5 µM (active) and inactive | inactive | 11.2 µM (active) | – | inactive | 0.287% (inactive) | –
13 | COc1ccc(CCN(C)CCCC(C#N)(c2ccc(OC)c(OC)c2)C(C)C)cc1OC (stereo unspecified) | – | – | – | – | – | inactive | inactive | – | – | inactive | – | inactive | – | –
14 | CN1C(=O)c2ccc([N+](=O)[O-])cc2C1=O | – | inactive | inactive | inactive | inactive | – | 70.9 µM (active) | inactive | 39.9 µM (active) | – | – | 20 µM (active) | – | –
15 | CC(C)CCOC(=O)c1ccc(N(C)C)cc1 | – | inactive | inactive | inactive | inactive | inactive | 4.9 µM (active) | inactive | inactive | 8.71 µM (active) | – | 2.88 µM (active) | – | inactive
16 | O=C(O)CP(=O)(O)O | – | inactive | inactive | inactive | inactive | inactive | inactive | inactive | inactive | inactive | – | – | – | –
17 | Nc1nc2ccccc2[nH]1 | – | inactive | inactive | inactive | inactive | 62.5 µM (active) | inactive | inactive | inactive | inactive | – | inactive | – | –
18 | CCc1cc(C(C)(C)C)c(O)c(C(C)(C)C)c1 | – | inactive | inactive | inactive | inactive | inactive | 71.7 µM (active) and inactive | inactive | inactive | – | inactive and 34.4 µM (active) | inactive | – | –

Reference: PubChem BioAssay (Tox21)
